The structures appear in SMILES notation. Calls of active or inactive are those of the source. Unless noted, no rule for the calls is given here.

Assay [1] is described as follows: compounds binding Alexa647 anti-His antibody – biochemical, small-molecule microarray, 635 nm fluorescence, artefact control for SMM control protein annotation, primary screen (AID 1128).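 Also: score merges feature fluorescence with signal-to-noise for each printed compound spot.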 As to conditions: higher = more signal.
The test system of assay [2] is Human papillomavirus type 1a E7 protein (residues 1-88). Briefly: HPV1a E7 small-molecule binders, primary screen, biochemical, small-molecule microarray, residues 1-88, 635 nm (AID 1129). As to conditions: small-molecule microarray binding, fluorescence 635 nm; higher = more signal.
Assay [3] concerns the target Focal adhesion kinase 1 (Homo sapiens) (UniProt Q05397). Briefly: PTK2 protein binding on printed compound slides – biochemical, small-molecule microarray, 635/667 nm fluorescence, BSA, DTT, primary screen (AID 1130).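 Also: composite of spot emission at 667 nm and signal to noise over triplicate slides.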 As to conditions: 635 nm fluorescence, higher = more signal.
Assay [4] concerns Fibrinogen (Alexa647-labelled). Briefly: Alexa647-fibrinogen binding to printed small molecules – biochemical, small-molecule microarray, 635/667 nm fluorescence, artefact control for SMM control-protein annotation, profiling panel (AID 1131).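 Also: z-score merges 667 nm fluorescence with per-spot signal-to-noise over triplicate slides.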 As to conditions: fibrinogen-A647 binding fluorescence, higher = more signal.
The target in assay [5] is Follistatin (Homo sapiens) (UniProt P19883). Briefly: FST protein binding to printed compounds – biochemical, small-molecule microarray, 635/667 nm fluorescence, primary screen (AID 1132). The following applies: 635 nm fluorescence, higher = more signal.
For assay [6], the target named is Fibroblast growth factor 2 (Homo sapiens) (UniProt P09038). Briefly: basic fibroblast growth factor binding to printed compounds – biochemical, small-molecule microarray, 635/667 nm fluorescence, primary screen (AID 1133). As to conditions: FGF2, fluorescence 635/667, higher = more signal.
Assay [7] is described as follows: JC-1 mitochondrial potential readout, lung cancer cells – cell-based, A549, JC-1 fluorescence, basal, 24 h, 100 nL, profiling panel (AID 1138).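 Also: A549 lung adenocarcinoma cells under basal conditions with no added stimulus; test concentration not given here.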 The following applies: higher = more signal.
In a further assay the test system is Lefty1. Briefly: Lefty1 protein binding to printed compounds – biochemical, small-molecule microarray, 635/667 nm fluorescence, primary screen (AID 1139). As to conditions: fluorescence 635/667, higher = more signal.
Assay [8] concerns wheat germ agglutinin (Triticum aestivum), Alexa647-labelled. Briefly: Alexa647-WGA lectin binding to printed small molecules – biochemical, small-molecule microarray, 635/667 nm fluorescence, artefact control for SMM control-protein annotation, profiling panel (AID 1140).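 Also: score merges 667 nm feature emission with signal to noise over triplicate slides.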 The following applies: WGA-A647 binding, 635 nm fluorescence, higher = more signal.
In assay [9] the target is Luciferin 4-monooxygenase (Photinus pyralis) (UniProt P08659). As to the kind of experiment: inhibition of purified Photinus pyralis luciferase – biochemical, luminescence, purified enzyme, 2006 set, primary screen (AID 1141).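 Also: cell-free assay with purified firefly luciferase at 100 ng per well in PBS; test concentration not given here.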 As to conditions: purified firefly luciferase, SteadyGlo luminescence, 30 min; higher = more signal, called active from +8 up or from −8 down.
Assay [10] relates to Wnt5a (protein binding on small-molecule microarray). Briefly: small molecules binding Wnt5a protein – biophysical, small-molecule microarray, 635/667 nm fluorescence, primary screen (AID 1142).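 Also: fluorescence read at 667 nm with signal to noise per printed feature.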 As to conditions: 635 nm fluorescence, higher = more signal.
Assay [11] in a line: ATP-based viability of Huh7 replicon cells – cell-based, CellTiter-Glo luminescence, basal, 48 h, cytotoxicity control for HCV replication inhibitor project, primary screen (AID 1143).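 Also: Huh7 hepatoma cells carrying a hepatitis C replication reporter with no stimulus; test concentration not given here.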 The following applies: higher = more signal, called active from +8 up or from −8 down. A general note: In antiviral work, replicon cells carry a viral genome segment that copies itself.
Assay [12] in a line: Pseudomonas biofilm growth suppression – PAO1 strain, BacTiter-Glo luminescence, LB-PBS, primary screen (AID 1144). As to conditions: P. aeruginosa PAO1 biofilm, 12 h, higher = more signal.
A short description of assay [13]: basal CRE-LacZ reporter activity in PC12 – cell-based, unstimulated, primary screen (AID 1145). As to conditions: no forskolin, luminescence, 4.5 h, higher = more signal, called active from +8 up or from −8 down.
Assay [14] in a line: forskolin-driven CRE-LacZ activity in PC12 – cell-based, CRE-LacZ reporter, forskolin-stimulated, primary screen (AID 1146).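 Also: PC12 cells with 6xCRE LacZ reporter stimulated by forskolin 10 µM; beta-galactosidase reporter signal reflecting CREB driven transcription.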 The following applies: luminescence, 4.5 h, higher = more signal, called active from +8 up or from −8 down.
In assay [15] the target is Streptavidin (Streptomyces avidinii) (UniProt P22629). As to the kind of experiment: compounds binding control protein streptavidin – biophysical, small-molecule microarray, 635/667 nm fluorescence, artefact control for SMM compound annotation, primary screen (AID 1147).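 Also: signal reflects streptavidin binding to arrayed compounds as a control protein.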 The following applies: higher = more signal.
Assay [16] in a line: probe aInhba binding on compound microarray – biochemical, small-molecule microarray, 635/667 nm fluorescence, primary screen (AID 1148).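 Also: score merges 667nm spot fluorescence with signal-to-noise for antibody binding to printed compounds.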 The following applies: higher = more signal.
In assay [17] the target is Torsin-1A (Homo sapiens) (UniProt O14656). Briefly: TOR1A wild-type binding on microarray – cell lysate, small-molecule microarray, lysate, 635/667 nm, primary screen (AID 1149). As to conditions: COS7 hTOR1A-WT lysate, 635 nm fluorescence, higher = more signal.
For assay [18] the target is unchanged. As to the kind of experiment: torsin A mutant lysate binding on microarrays – cell lysate, small-molecule microarray, COS7 lysate, 635/667 nm fluorescence, primary screen (AID 1150).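 Also: score pools 667 nm emission and signal to noise measuring lysate protein binding.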 As to conditions: COS7 hTOR1A mutant lysate, 635 nm fluorescence, higher = more signal.
Assay [19] concerns Sonic hedgehog protein (Shh). Briefly: Sonic hedgehog microarray binding compounds – biochemical, small-molecule microarray, 635/667 nm fluorescence, primary screen (AID 1151).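 Also: Shh protein binding to compounds spotted on small-molecule microarray slides; score combines spot fluorescence intensity with signal-to-noise across triplicate slides.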 As to conditions: 635 nm fluorescence, higher = more signal.

Sequence of Streptavidin (Streptomyces avidinii) (P22629 whole entry, looked up): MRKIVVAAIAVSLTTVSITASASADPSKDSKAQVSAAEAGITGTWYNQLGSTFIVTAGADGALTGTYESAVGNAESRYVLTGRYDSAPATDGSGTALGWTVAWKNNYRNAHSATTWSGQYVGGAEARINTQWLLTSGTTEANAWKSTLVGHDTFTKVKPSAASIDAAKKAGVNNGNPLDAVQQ
Sequence of Luciferin 4-monooxygenase (Photinus pyralis) (P08659 whole entry, looked up): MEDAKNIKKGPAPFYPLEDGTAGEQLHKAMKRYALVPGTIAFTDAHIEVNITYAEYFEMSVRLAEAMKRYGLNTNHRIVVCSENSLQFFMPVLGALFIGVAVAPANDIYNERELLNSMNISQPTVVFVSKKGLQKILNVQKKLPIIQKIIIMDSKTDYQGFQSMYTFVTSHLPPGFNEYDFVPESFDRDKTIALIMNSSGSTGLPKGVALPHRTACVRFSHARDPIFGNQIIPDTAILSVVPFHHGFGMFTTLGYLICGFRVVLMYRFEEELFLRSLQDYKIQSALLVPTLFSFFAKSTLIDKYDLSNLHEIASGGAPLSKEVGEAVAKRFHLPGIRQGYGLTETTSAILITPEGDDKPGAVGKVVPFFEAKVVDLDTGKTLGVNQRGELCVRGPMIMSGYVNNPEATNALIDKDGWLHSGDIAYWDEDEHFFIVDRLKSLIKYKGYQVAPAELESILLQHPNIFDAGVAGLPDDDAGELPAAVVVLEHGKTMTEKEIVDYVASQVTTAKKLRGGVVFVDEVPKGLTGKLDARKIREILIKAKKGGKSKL
Sequence of Fibroblast growth factor 2 (Homo sapiens) (P09038 whole entry, looked up): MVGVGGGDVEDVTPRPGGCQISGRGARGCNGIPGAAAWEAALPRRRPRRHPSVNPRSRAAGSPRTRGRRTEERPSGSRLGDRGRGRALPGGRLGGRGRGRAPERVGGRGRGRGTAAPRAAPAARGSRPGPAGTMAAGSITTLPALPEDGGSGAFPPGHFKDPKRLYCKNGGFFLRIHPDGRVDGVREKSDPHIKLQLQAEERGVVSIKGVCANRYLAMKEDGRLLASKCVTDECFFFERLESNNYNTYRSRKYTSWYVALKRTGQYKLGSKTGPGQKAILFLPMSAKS
Sequence of Torsin-1A (Homo sapiens) (O14656 whole entry, looked up): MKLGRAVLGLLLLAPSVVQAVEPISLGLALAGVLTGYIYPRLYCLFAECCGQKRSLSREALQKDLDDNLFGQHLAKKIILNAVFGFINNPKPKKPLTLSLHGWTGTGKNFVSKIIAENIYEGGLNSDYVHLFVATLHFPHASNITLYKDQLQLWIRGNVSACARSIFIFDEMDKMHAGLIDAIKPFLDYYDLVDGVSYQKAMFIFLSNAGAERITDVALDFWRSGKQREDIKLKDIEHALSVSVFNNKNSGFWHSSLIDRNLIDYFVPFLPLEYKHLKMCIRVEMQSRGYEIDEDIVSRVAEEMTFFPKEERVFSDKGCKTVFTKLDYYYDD
Sequence of Focal adhesion kinase 1 (Homo sapiens) (Q05397 whole entry, looked up): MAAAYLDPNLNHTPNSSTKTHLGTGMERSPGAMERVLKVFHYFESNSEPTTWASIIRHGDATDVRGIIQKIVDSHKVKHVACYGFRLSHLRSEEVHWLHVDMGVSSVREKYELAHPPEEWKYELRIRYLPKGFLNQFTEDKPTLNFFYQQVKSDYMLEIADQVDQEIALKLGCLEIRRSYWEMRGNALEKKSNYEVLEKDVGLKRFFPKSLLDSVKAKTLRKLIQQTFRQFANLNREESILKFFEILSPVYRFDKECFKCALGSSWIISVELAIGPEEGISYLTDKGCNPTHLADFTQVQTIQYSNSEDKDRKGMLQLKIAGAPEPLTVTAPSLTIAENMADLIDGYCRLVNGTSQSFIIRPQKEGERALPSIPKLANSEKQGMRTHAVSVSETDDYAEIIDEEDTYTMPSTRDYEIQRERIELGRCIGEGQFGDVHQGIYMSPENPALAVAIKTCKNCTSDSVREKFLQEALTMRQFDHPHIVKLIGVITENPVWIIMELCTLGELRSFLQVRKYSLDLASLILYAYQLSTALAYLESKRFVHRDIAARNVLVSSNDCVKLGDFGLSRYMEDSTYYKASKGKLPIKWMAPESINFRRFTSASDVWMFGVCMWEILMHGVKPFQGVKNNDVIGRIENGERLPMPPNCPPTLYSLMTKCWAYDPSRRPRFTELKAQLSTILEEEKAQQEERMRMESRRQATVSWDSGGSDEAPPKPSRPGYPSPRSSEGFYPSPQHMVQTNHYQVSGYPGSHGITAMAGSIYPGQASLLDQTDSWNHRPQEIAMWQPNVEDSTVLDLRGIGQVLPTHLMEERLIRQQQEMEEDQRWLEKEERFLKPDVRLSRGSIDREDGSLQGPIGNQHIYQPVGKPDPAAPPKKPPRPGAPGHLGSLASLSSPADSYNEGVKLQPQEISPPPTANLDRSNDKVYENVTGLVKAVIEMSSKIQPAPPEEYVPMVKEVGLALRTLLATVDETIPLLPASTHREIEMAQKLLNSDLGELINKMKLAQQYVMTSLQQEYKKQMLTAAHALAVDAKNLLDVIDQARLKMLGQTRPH
Sequence of Follistatin (Homo sapiens) (P19883 whole entry, looked up): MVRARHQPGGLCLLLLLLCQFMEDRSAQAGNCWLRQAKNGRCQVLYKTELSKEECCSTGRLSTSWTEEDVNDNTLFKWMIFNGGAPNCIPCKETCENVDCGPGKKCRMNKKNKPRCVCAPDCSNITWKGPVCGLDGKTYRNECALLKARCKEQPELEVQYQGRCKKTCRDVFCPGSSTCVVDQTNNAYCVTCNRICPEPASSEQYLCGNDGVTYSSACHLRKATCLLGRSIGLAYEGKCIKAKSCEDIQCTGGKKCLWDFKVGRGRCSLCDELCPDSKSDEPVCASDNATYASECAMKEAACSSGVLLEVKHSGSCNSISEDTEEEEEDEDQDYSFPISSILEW

Regarding `CN1C(=O)C2C=CC(C(O)c3ccc(Br)cc3)N(N(c3ccccc3)c3ccccc3)C2C1=O` (stereo not given), the composite z-score in [1] was 0.373; in assay [2], 0.77; in assay [3], 0.704; in assay [4], 0.312; in assay [5], 0.502; in assay [6] it was -0.538. Moreover, the composite z-score in the assay on Lefty1 is -0.409; in [8], 0.585; in assay [10], -0.0158; in assay [15], 1.04; in assay [16] it was -0.0375; with Torsin-1A (Homo sapiens) [17], 0.293. For the same molecule, the composite z-score is -0.135 in the assay with Torsin-1A (Homo sapiens) [18] and -0.583 in [19]. In addition, the z-score in assay [7] was 1.34; in assay [9] it was -0.495 (inactive); in assay [11], -0.776 (inactive); in assay [12], -1.19 (inactive); in [13], 1 (inactive); in [14] it was -0.342 (inactive).

Consider `CCOC(=O)CCN1C(=O)[C@H]2[C@H]3[C@H](O)[C@H](O)CC(=NOC[C@@H](O)COCc4ccco4)[C@@H]3CC[C@H]2C1=O`, for which the composite z-score in assay [1] is 1.08; in assay [2] it was -0.0069; in assay [3], 0.144; in assay [4], 0.825; in assay [5], -0.977; in assay [6], 0.225. The composite z-score in the assay with Lefty1 is -0.219; in assay [8], 0.0513; in assay [10], -0.0579; in [15], 0.663; in assay [16], -0.197; with Torsin-1A (Homo sapiens) [17] it was 0.584. Further, the figures for the composite z-score (with Torsin-1A (Homo sapiens) [18]; in assay [19]) were -0.0032 and -0.825, respectively. Moreover, the z-score was 0.928 in assay [7]; 0.542 (inactive) in assay [9]; -0.632 (inactive) in assay [11]; -0.35 (inactive) in assay [12]; 0.251 (inactive) in assay [13]; 0.069 (inactive) in assay [14].

On to `CC(=O)C[C@H](O)[C@@H](NC(=O)OC(C)(C)C)C(C)C`, for which the composite z-score is -0.0599 in assay [1]; -1.54 in assay [2]; -0.352 in assay [3]; -0.454 in assay [4]; -0.118 in [5]; -0.312 in assay [6]. The composite z-score was 0.304 with Lefty1; -0.644 in assay [8]; -0.388 in assay [10]; -0.3 in assay [15]; -0.0963 in assay [16]; -1.05 in the assay with Torsin-1A (Homo sapiens) [17]. In addition, the composite z-score with Torsin-1A (Homo sapiens) [18] was -0.657; in assay [19] it was 0.347. The z-score in assay [7] was -0.824; in [9], 0.364 (inactive); in [11], -2.64 (inactive); in assay [12], -1.13 (inactive); in assay [13] it was 0.288 (inactive); in assay [14], 1.01 (inactive).

As to `CC=CC1=C(CO)[C@H](O)[C@H]2O[C@H]2[C@H]1O`, the composite z-score in [1] was 0.189; in assay [2], 0.277; in [3], -0.0741; in assay [4] it was -0.0409; in assay [5], 0.589; in assay [6] it was 1.06. For the same molecule, the composite z-score is 0.871 in the assay on Lefty1; -0.191 in assay [8]; 0.261 in assay [10]; 0.082 in assay [15]; -0.0719 in assay [16]; 0.769 with Torsin-1A (Homo sapiens) [17]. Further, the values for the composite z-score (in the assay with Torsin-1A (Homo sapiens) [18]; in assay [19]) were -0.0205 and 1.14, respectively. Further, the z-score was -0.565 in assay [7]; -0.115 (inactive) in assay [9]; 0.678 (inactive) in [11]; 1.58 (inactive) in assay [12]; 0.292 (inactive) in assay [13]; 0.798 (inactive) in [14].

For `COCCCNC(=O)[C@@]1(CCS(=O)(=O)c2ccccc2)N=C(c2ccc(OCCCO)cc2)O[C@H]1c1ccccc1`, the composite z-score in assay [1] was determined as 2.98; in assay [2], 1.25; in assay [3], 0.746; in assay [4] it was 0.878; in assay [5], 0.695; in assay [6], 0.426. For the same molecule, the composite z-score is -0.854 in the assay with Lefty1; 0.716 in [8]; 0.68 in assay [10]; 0.188 in assay [15]; 0.38 in assay [16]; 1.45 with Torsin-1A (Homo sapiens) [17]. Also, the composite z-score was 2.73 with Torsin-1A (Homo sapiens) [18] and -0.766 in [19]. For the same molecule, the z-score in [7] was 2.39; in assay [9] it was -1.79 (inactive); in [11], -1.7 (inactive); in assay [12] it was -0.701 (inactive); in assay [13], 0.951 (inactive); in assay [14], 0.353 (inactive).

Source of the values: PubChem BioAssay.
